# Source: PubChem BioAssay AID686979 (National Center for Advancing Translational Sciences (NCATS), 2013)
# In all, about 420,000 compounds went through this assay and about 50,000 (12%) were called active. A call without a number means that no potency is given here. About 26% were inconclusive and are not listed. Calls come from the whole dose curve; as a rule, active = well fitted inhibition curve with a large enough effect; inconclusive = small, poorly fitted or top-dose-only effect; inactive = flat fitted curve, though single readings scatter. Only a selection was taken, and actives are over-represented in it overall.
# Test: qHTS for Inhibitors of human tyrosyl-DNA phosphodiesterase 1 (TDP1): qHTS in cells in presence of CPT; note: nearly all actives have a fitted effect of over 55% in size
# Conditions: chicken DT40 Tdp1-/-;hTDP1 cells + 20 nM CPT, ATP luminescence, 48 h; series mostly up to 46.2 µM
# Procedure, shortened: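 Chicken DT40 Tdp1-/- cells complemented with human TDP1, 400 cells/well, exposed to compounds plus 20 nM camptothecin for at least 48 h at 37 C; viability read as ATP content by CellTiter-Glo luminescence.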
# Potency is the fitted concentration of half-maximal effect.
row,SMILES,Potency
1,CC1(C)C=C2[C@H]3CC[C@@H]4[C@@]5(C)CCC(=O)C(C)(C)[C@@H]5CC[C@@]4(C)[C@]3(C)CC[C@@]2(C(=O)O)CC1,5.17 µM (active)
2,CC1CC(C)CN(C(=O)CCNC(=O)Cn2cnc3ccccc3c2=O)C1 (stereo not drawn),inactive
3,Cc1ccccc1N(C(=O)Cc1cccs1)C(C(=O)NC1CCCCC1)c1cn(C)nc1C (stereo not drawn),inactive
4,CN(CC(=O)Nc1c(Cl)cccc1Cl)C(=O)c1ccncc1,inactive
5,C=C1C(=C/C=C2\CCC[C@]3(C)[C@@H]([C@H](C)CCCC(C)(C)O)CC[C@@H]23)C[C@@H](O)C[C@@H]1O,9.44 µM (active)
6,Nc1nonc1-c1nc2ccccc2n1Cc1ccc(F)cc1,16.4 µM (active)
7,O=S(=O)(Nc1cccc(-n2cnnn2)c1)c1cnc(Cl)c(Cl)c1,inactive
8,c1ccc2c(C[n+]3csc4ccccc43)cccc2c1,0.92 µM (active)
9,Cc1noc(C)c1S(=O)(=O)N(CC(=O)Nc1ccc2c(c1)OCCO2)c1ccc(C(C)C)cc1,20.6 µM (active)
10,c1ccc(-n2cccc2)c(N2CCCCC2)c1,inactive
11,O=C(COC(=O)C1(c2ccc(F)cc2)CCCC1)N1CCNC1=O,inactive
12,COc1ccc2oc(C(=O)NCC(Cc3ccccc3)N(C)C)c(C)c2c1 (stereo not drawn),inactive
13,Cc1ccc(Cl)cc1NC(=O)C(C)n1nnc2sc(-c3ccccc3)cc2c1=O (stereo not drawn),inactive
14,COCC1CCN(C(=O)CCc2nnc(C3(c4ccc(Cl)cc4)CCC3)o2)C1 (stereo not drawn),inactive
15,C[C@@H]1O[C@@H](OC[C@H]2O[C@@H](Oc3c(-c4ccc(O)cc4)oc4cc(O)cc(O)c4c3=O)[C@H](O)[C@@H](O)[C@@H]2O)[C@H](O)[C@H](O)[C@H]1O,inactive
16,CN(C)C1CN(Cc2cn(Cc3ccccc3)nn2)S(=O)(=O)C1 (stereo not drawn),inactive
17,Cc1ccccc1NC(=O)CCOc1ccccc1,inactive
18,Cc1ccc2c(c1)NC(=O)[C@@]1(C)[C@@H](c3ccccc3)[C@H]3COc4ccc(Cl)cc4[C@@H]3N1C2=O,25.9 µM (active)
19,COc1ccc(C#Cc2c(-c3ccc(OC)cc3)oc3ccc(-c4ccc5c(c4)OCO5)cc23)cc1,inactive
20,NC(=O)c1ccc(NC(=O)COC(=O)c2c3c(nc4ccccc24)/C(=C\c2ccc4c(c2)OCO4)CCC3)cc1,11.6 µM (active)
21,COc1ccc(C2/C=C\CN(CC(C)C)CC(=O)N2Cc2ccc(F)cc2)cc1 (stereo not drawn),inactive
22,CCOC(=O)C(C)Oc1cccc2c(=O)n(CC(=O)N3CCc4ccccc43)ccc12 (stereo not drawn),inactive
23,O=C(c1cc(C2CCCCN2S(=O)(=O)c2ccccc2)on1)N1CCOCC1 (stereo not drawn),inactive
24,Cc1sc2ncn(CC(=O)NCCN(C)C)c(=O)c2c1S(=O)(=O)N1CCC(C)CC1,inactive
25,Cc1ccccc1OCC(=O)Nc1nc(C)c(C(=O)N(C)C)s1,inactive

row,SMILES,Potency
1,Cc1nn(-c2ccc(N3CCCCC3)nn2)c(C)c1CCC(=O)NCc1ccccc1F,inactive
2,CC(=O)O[C@]1(C(C)=O)CC[C@H]2[C@@H]3CCC4=CC(=O)CC[C@]4(C)[C@@]3(F)[C@@H](O)C[C@@]21C,inactive
3,CCOC(=O)CSc1nc(N2CCOCC2)c2c(c1C#N)CC(C(C)C)OC2 (stereo not drawn),inactive
4,Nc1nc(SCC(=O)NN(c2ccccc2)c2ccccc2)n[nH]1,inactive
5,Cc1ccc(CNC(=O)CCNS(=O)(=O)c2ccc3c(c2)oc(=O)n3C)cc1,inactive
6,COc1cc(/C=N\NC(=O)C2C(=O)NCC2c2ccccc2)cc(OC)c1O (stereo not drawn),inactive
7,O=C(O)C#Cc1cccc2ccccc12,inactive
8,CCOc1ccc(NC(=O)CSc2nncn2C)cc1,inactive
9,Cc1ccc2c(Cl)c(C(=O)NCCCn3ccnc3)sc2c1,inactive
10,CN(C(=O)CN1C(=O)/C(=C/c2ccc(Cl)cc2)SC1=S)C1CCS(=O)(=O)C1 (stereo not drawn),18.4 µM (active)
11,Cc1ccnc(N2CCCC(C(=O)Nc3cc(F)ccc3C)C2)n1 (stereo not drawn),inactive
12,CCC(C)C(CO)NC(=O)/C=C/[C@H]1O[C@@H](n2cnc3c(NC(=O)c4ccccc4)ncnc32)[C@H](O)[C@@H]1O (stereo partly drawn),inactive
13,CN1OC[C@@H]2CN(S(=O)(=O)c3cccc(C(F)(F)F)c3)[C@H](c3ccc(-c4cc5ccccc5o4)cc3)C[C@@H]21,inactive
14,Cc1ccc(C(=O)N/C(=C/c2ccco2)C(=O)NCCc2c[nH]c3ccccc23)cc1C,inactive
15,O=CN1CCN(C(=O)c2ccc3c(c2)OCO3)CC1,inactive
16,O=C(Nc1cc(-c2nc3ccccc3o2)ccc1Cl)c1cc([N+](=O)[O-])ccc1N1CCOCC1,inactive
17,Cc1cccc(N(C)C(=O)CS(=O)(=O)c2cccc3nsnc23)c1,inactive
18,Cc1c(NC(=O)CSc2nnnn2-c2ccc(C(=O)O)cc2)c(=O)n(-c2ccccc2)n1C,inactive
19,Oc1ccc(Br)cc1/C=N/Nc1ccccn1,1.64 µM (active)
20,CC(=O)Nc1ccccc1-c1nc(CNC(=O)c2ccc(Cl)cc2)c(C)o1,inactive
21,C=CCCC(=O)Nc1nc(C)c(-c2csc(Nc3ccc(Cl)cc3)n2)s1,11.6 µM (active)
22,COc1ccc(CN(Cc2ccc(OC)cc2)C(=O)c2cccs2)cc1,inactive
23,CCOc1ccc(NC(=O)C(=O)NCCc2csc3nc(-c4ccccc4F)nn23)cc1,inactive
24,COc1ccc(-c2cc(=O)c3c(O)cc(O[C@@H]4O[C@H](CO[C@@H]5O[C@@H](C)[C@H](O)[C@@H](O)[C@H]5O)[C@@H](O)[C@H](O)[C@H]4O)cc3o2)cc1O,inactive
25,O=C(CSc1ccc(-c2cccs2)nn1)Nc1ccccc1F,inactive

row,SMILES,Potency
1,CC(=O)N1c2ccc(S(=O)(=O)N3CCC(C(=O)NC4CCCC(C)C4C)CC3)cc2CC1C (stereo not drawn),inactive
2,CCC(=O)Nc1nnc(S(=O)(=O)N(CC(C)C)c2ccccc2)s1,inactive
3,C=CCn1cc(C(=O)NCc2ccc(Cl)cc2)c(=O)c2cc(S(=O)(=O)N(CC)CC)ccc21,20.6 µM (active)
4,COc1ccc2[nH]c(=O)c(-c3noc(-c4ccc(F)cc4)n3)cc2c1,inactive
5,Cc1cccc(CSc2nnc(C)c(=O)n2N)c1,inactive
6,OCCNc1ncnc2oc(-c3ccco3)c(-c3ccco3)c12,12.6 µM (active)
7,OC(COc1ccc2ccccc2c1)Cn1cncn1 (stereo not drawn),inactive
8,CCN(CC)CCn1c(/N=C/c2cc(Br)ccc2O)nc2ccccc21,inactive
9,CCOc1ccc(C(C)=O)cc1COC(=O)CNC(=O)c1cccs1,inactive
10,CCOC(=O)N1CCC(NC(=O)c2cnn3ccccc23)CC1,inactive
11,CC1=C(C(=O)N2CCOCC2)CC(CC(=O)NCCN2CCOCC2)C(=O)N1CCC1=CCCCC1 (stereo not drawn),inactive
12,O=c1c2ccccc2nc(CSc2nnnn2-c2ccccc2)n1-c1ccccc1,inactive
13,CCc1cccc(NC(=O)CCNS(=O)(=O)c2cccc3nonc23)c1,inactive
14,Cc1cc(=O)oc2c3c(cc(OCC(=O)N[C@H](C(=O)O)c4ccccc4)c12)OC(C)(C)CC3,inactive
15,Cn1cc[n+](C)c1COc1ccc(C=O)cc1,inactive
16,COc1cc(NS(=O)(=O)c2ccc(NC(=O)c3ccc(S(=O)(=O)N4CCCCC4)cc3)cc2)ncn1,inactive
17,COc1ccccc1OCCOc1ccc(/C=N/n2cnnc2)cc1,inactive
18,CN(CC(=O)Nc1cccc(F)c1)C(=O)CC1CCCC1,inactive
19,CCOc1ccc(-n2c(O)c(/C=N/Nc3nc(C)cc(C)n3)c3ccccc3c2=O)cc1,2.59 µM (active)
20,CC(C)CCn1c(CN(C)Cc2ccccc2)nc2c1c(=O)n(C)c(=O)n2C,6.51 µM (active)
21,CCCC(=O)Nc1ccc2c(c1)nc(CCNC(=O)c1ccco1)n2C,inactive
22,COc1cccc(-c2nn(C)c3sc(C(=O)N4CCN(c5ccccc5)CC4)cc23)c1,23.1 µM (active)
23,CNC[C@H](CC1CCCCC1)NC[C@H](NCCC1CCCC1)[C@H](C)O,16.4 µM (active)
